# Screening data: PubChem, National Center for Advancing Translational Sciences (NCATS)
# 15-hLO inh – blocks human 15-lipoxygenase activity | P16050 | purified 15hLO-1, xylenol orange hydroperoxide absorbance | Potency, µM (top dose mostly 57.1 µM), inactives show at the highest dose activity change, negative = inhibition, most hits filed as inhibitors | 74,000 compounds, 1.4% hits; note: nearly all actives have a fitted effect of over 55% in size
# Target sequence (P16050 whole entry, looked up): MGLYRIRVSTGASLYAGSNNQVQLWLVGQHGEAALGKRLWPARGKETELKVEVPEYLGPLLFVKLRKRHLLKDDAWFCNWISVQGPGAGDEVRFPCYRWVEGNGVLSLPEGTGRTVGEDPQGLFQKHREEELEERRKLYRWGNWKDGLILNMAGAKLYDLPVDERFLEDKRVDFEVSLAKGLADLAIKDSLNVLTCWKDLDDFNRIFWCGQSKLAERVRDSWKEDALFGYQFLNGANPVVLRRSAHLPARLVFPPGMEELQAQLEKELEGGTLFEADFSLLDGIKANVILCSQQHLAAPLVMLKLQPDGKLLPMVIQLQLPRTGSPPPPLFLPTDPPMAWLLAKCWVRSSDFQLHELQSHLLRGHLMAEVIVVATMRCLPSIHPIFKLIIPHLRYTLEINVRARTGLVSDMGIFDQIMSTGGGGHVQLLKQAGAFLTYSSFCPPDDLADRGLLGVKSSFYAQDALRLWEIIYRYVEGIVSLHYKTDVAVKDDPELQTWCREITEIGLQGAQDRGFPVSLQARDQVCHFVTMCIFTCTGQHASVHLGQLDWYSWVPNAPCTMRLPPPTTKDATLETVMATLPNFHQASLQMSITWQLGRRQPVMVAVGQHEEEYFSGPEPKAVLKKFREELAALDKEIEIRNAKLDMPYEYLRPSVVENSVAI
#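 Quantitative HTS in 25 mM Hepes pH 7.5 containing 0.01% Triton X-100: human 15hLO-1 at 40 nM, arachidonic acid at 50 uM, 6 min turnover. Product quantified via ferrous oxidation/xylenol orange, 573:405 nm absorbance ratio.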
# Tau fil binding – binders of human tau filaments; P10636; recombinant tau filaments, thioflavin S fluorescence, 15 h; filaments grown with octadecylsulfate alongside compound; Potency, µM (series often up to 57.1 µM), without a hit: at the highest dose activity change, negative = inhibition; 71,000 compounds, 2% hits;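 note: actives lower thioflavin S fluorescence by blocking filaments or displacing dye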
#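 His-tagged recombinant human tau (exons 2, 3 and 10 included), 1 uM, was induced to fibrillize by 30 uM sodium octadecylsulfate with compound present. After 15 h at 37 C, thioflavine S fluorescence (ex 450, em 510 nm) was read.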
# FLuc inh – inhibitors of firefly luciferase; purified firefly luciferase, luminescence, 8 min; Potency, µM (doses to about 57.1 µM), without a hit: at the highest dose activity change, negative = inhibition, actives largely listed as inhibitors; 72,000 compounds, 2.2% hits; AID 411; note: nearly all actives have a fitted effect of over 40% in size
#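 Luminescence read-out after 8 min at room temperature; enzyme reaction used luciferin plus 10 uM ATP (linear range) in imidazole buffer pH 7.2 with KCl, MgCl2, Tween 20 and BSA. Each sample was run as a titration.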
# Pol III holo inh – blocks replication by bacterial DNA polymerase III holoenzyme | 71,000 compounds, 0.25% hits | Potency, µM (titrated, usually from 57.1 µM), for the others: top-dose activity change, negative = inhibition | AID 603 | reconstituted DNA polymerase III holoenzyme replication, biochemical
#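 Reconstituted *E. coli* holoenzyme (0.35 nM Pol III, 1 nM beta, 154 nM SSB, 2 nM primase) was preincubated with compound for 15 min at RT. Synthesis on 1.4 nM ssM13Gori ran 35 min, then was stopped with PicoGreen/EDTA and read as dsDNA fluorescence.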
# PK Bst – modulators of Bacillus stearothermophilus pyruvate kinase; 51,000 compounds, 1.2% hits; purified pyruvate kinase, luminescence ATP production; ribose 5-phosphate activator present at AC10; Potency, µM; in the data active = potency below about 11 µM; inconclusive = mostly about 12 µM to 25 µM;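 the screen sought inhibitors and activators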;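 note: scaled between full activation by ribose 5 phosphate and full inhibition by luteolin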
# ERK AVP block – vasopressin-driven ERK pathway inhibition; HEK293-V1b, vasopressin-stimulated pERK AlphaScreen; Potency, µM (highest dose often 57.5 µM), without a hit: at the top dose activity, negative = inhibition, hits mostly inhibitors; 72,000 compounds, 0.99% hits; AID 995; note: nearly all actives have a fitted effect of over 55% in size
#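 HEK293 cells stably expressing V1b receptor, seeded overnight in 1% FBS, were treated with compounds for 30 min at 37C, then stimulated 5 min with 25 nM vasopressin; phospho-ERK read by AlphaScreen SureFire after lysis.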
# * = called active by the depositor; i = inactive; ? = inconclusive; . = no result given; [ ] = remark or other dose. Most compounds without a hit are left out; they make up all but 6% or so of the library. Unless noted, calls come from the whole dose curve; as a rule, active = well fitted curve in the direction sought with a large enough effect; inconclusive = small, poorly fitted or top-dose-only effect, or another doubt; inactive = no such curve, though single readings can be large; an effect the other way counts as inactive or inconclusive. Unless noted, % is set by controls: 0 for no effect and ±100 for the full control effect; potency is the fitted concentration of half-maximal effect.
SMILES,15-hLO inh,Tau fil binding,FLuc inh,Pol III holo inh,PK Bst,ERK AVP block
Cc1ccc(S(=O)(=O)O[C@H]2C[C@@H](C(C)(C)C)CC[C@@H]2c2ccccc2)cc1,10%[11.4 µM],5%[11.4 µM],0%[11.4 µM],-9%[11.4 µM],.,10%[11.5 µM]
CC(C)C[C@@H](CC(=O)N[C@@H](CCC(=O)O)CC(=O)O)NC(=O)[C@@H]1CCCC[C@H]1NC(=O)C[C@@H](NC(=O)C[C@H](CO)NC(=O)[C@@H]1CNCC[C@H]1N)C(C)C,.,4%,.,-1%,.,.
CN(C)C(=O)c1ccc(-c2ccc3ncnc(NCCN4CCOCC4)c3c2)cc1,13%,13%,-2%[2.29 µM],-4%,.,-16%
Cc1c(Cc2ccccc2)sc(N)c1C(N)=O,?,16µM*,-1%,4%,.,3%
CCOc1ccc2nc(N3CCCC(C(=O)N4CCN(CC)CC4)C3)sc2c1 (configuration not stated),-9%,-18%,?,-1%,.,6%
CCOC(=O)CCN1C(=O)[C@H]2[C@H]3[C@H](O)[C@H](O)C/C(=N/NC(=O)OCc4ccccc4)[C@H]3CC[C@@H]2C1=O,7%[11.4 µM],.,2%[11.4 µM],.,.,7%[11.5 µM]
CCNc1nc(-c2ccc(Cl)cc2)cs1,?,-11%,13µM*,-1%,10*,-22%
C1=C(c2ccccc2)CCN(c2ncnc3nc[nH]c23)C1,25µM*,-5%,0%,-5%,.,.
COc1cccc(Cn2c(=O)c(-c3cccc(Cl)c3)nc3cncnc32)c1,?,20µM*,0%[11.4 µM],-10%,.,-23%
C=C(C)COc1ccc2c(C)c(CC(=O)OC)c(=O)oc2c1C,-4%,28%,16µM*,-9%,i,-26%
COc1ccc(NC(=O)N2CC[C@@]3(CCCN(C(C)=O)C3)C2)cc1,-11%,4%,2%[11.4 µM],0%,.,-14%
CCC(=O)[C@]12O[C@@]3(C4C(=O)OCCC41)N(Cc1ccccc1)C(C)=C(C(=O)OC)C(c1ccccc1)N3C2=O (some centres not stated),-5%[11.4 µM],.,.,.,.,10%[11.5 µM]
COC(=O)CCn1nnc(-c2ccc(C(C)C)cc2)n1,-2%,-1%,13µM*,?,>57,15%
CN(C)CC[C@H](c1ccc(Br)cc1)c1ccccn1,12%[25.6 µM],20%[25.6 µM],4%[25.5 µM],0%[25.6 µM],.,22%[25.7 µM]
COc1ccccc1N1CCN(S(=O)(=O)c2c(C)ccc3nsnc23)CC1,-9%,?,1%,-6%,2.9*,?
Cn1c(=O)c2c(nc(NC(Cc3ccccc3)C(=O)O)n2Cc2ccccc2)n(C)c1=O (configuration not stated),25µM*,-3%,1%,-20%,>57,-8%
CCC(=O)c1ccc(N2CCN(C(=O)COc3ccc(F)cc3)CC2)c(F)c1,3%[11.4 µM],29%[11.4 µM],-1%,-2%[11.4 µM],.,3.2µM*
OC1CN=C2CCCc3c2n(c2ccc(Cl)cc32)C1 (configuration not stated),?,7.9µM*,-1%,-4%,.,-11%
COc1ccc(-c2nc(C#N)c(NCCc3ccccc3)o2)cc1,-21%,21%,-25%,0%,.,16µM*
Cc1ccc2c(c1)c1cccc3c1n2CCN3CCC(N)=O,13µM*,5µM*,10µM*,-8%,.,?
c1ccn2c(SCc3ccc4c(c3)OCO4)nnc2c1,1%,3%,-2%,0%,>57,8%
COc1cc(C2c3c(oc4ccccc4c3=O)C(=O)N2c2ccc(C)cn2)ccc1O (configuration not stated),-6%,13µM*,-1%,0%,.,?
O=C1OC2(c3ccc(O)cc3Oc3cc(O)ccc32)c2c1c(-c1ccccc1)c(-c1ccccc1)c(-c1ccccc1)c2-c1ccccc1,1µM*,i[11.4 µM],-4%[11.4 µM],7%[11.4 µM],.,13%[11.5 µM]
COC(=O)C/C=C\[C@@H](C)[C@@H](/C=N\OC[C@@H]1O[C@H](c2ccccc2)C=C[C@@H]1Oc1ccc(OC)cc1)NS(=O)(=O)c1ccc(C)cc1,2%[11.4 µM],.,-2%[11.4 µM],.,.,-7%[11.5 µM]
Oc1ccccc1-c1nc(NCC2CCCO2)c2ccccc2n1 (configuration not stated),-19%,-5%,1%,4%,.,32µM*
SMILES,15-hLO inh,Tau fil binding,FLuc inh,Pol III holo inh,PK Bst,ERK AVP block
CC(=O)OC[C@@H]1O[C@@H](O/N=C2/C[C@@H](O)[C@@H](O)[C@@H]3[C@@H]4C(=O)N(c5cccc(Oc6ccccc6)c5)C(=O)[C@H]4CC[C@H]23)[C@H](OC(C)=O)[C@H](OC(C)=O)[C@@H]1OC(C)=O,6%[11.4 µM],.,-4%[11.4 µM],.,.,6%[11.5 µM]
Cc1ccc(-c2noc(-c3ccccc3Br)n2)cc1,-12%,-12%,3.2µM*,3%,.,44%
Cc1ccc(S(=O)(=O)N[C@H]2COC(=O)C/C=C\[C@@H](C)COC(=O)C/C=C\[C@@H]2C)cc1,2%[11.4 µM],.,-1%[11.4 µM],.,.,11%[11.5 µM]
C=CCn1c(=O)/c(=C/c2ccc(C)o2)s/c1=C(/C#N)C(=O)c1ccccc1,16µM*,46%,-5%,-1%,>57,2%
Cc1ccc(-c2cc(-c3ccc(C)o3)nc(N)c2C#N)cc1,0%,11%,-5%,0%,>57,-1%
Cc1cc(N2CCN(C(c3ccccc3)c3ccccc3)CC2)n2ncnc2n1,-6%,58%,4%,10%,>57,?
Cc1nnc(C)n1N1C(=O)c2cccc3cccc(c23)C1=O,-24%,.,.,.,.,.
CCOC(=O)c1cnc(SCC(=O)c2ccc3c(c2)OCCO3)nc1N,?,8%,4%,-5%,>57,19%
O=C(NCCN1CCOCC1)NC1(C(F)(F)F)Oc2ccc(Cl)cc2O1 (configuration not stated),3.2µM*,0%,0%,3%,>57,22%
Cc1ccc(C(=O)Cn2nnc(-c3ccccc3-n3cnnn3)n2)cc1,-1%,-6%,0%,-3%,4.7*,10%
O=C(Nc1ccc2ccccc2c1)c1cccnc1,0%,20%,13µM*,0%,.,11%
O=C(O)c1ccc(Cl)c(S(=O)(=O)Nc2ccccc2)c1,-4%,.,.,.,.,.
CCOC(=O)c1[nH]c2c(c1C)C(=O)CC(c1ccc(F)cc1)C2 (configuration not stated),-23%,116%,-3%,-3%,.,.
Clc1ccc2[nH]c3c(NCC4CCCO4)ncnc3c2c1 (configuration not stated),?,-4%,-8%,-5%,i,25µM*
NCCC[C@@H](CC(=O)N[C@@H]1CCCC[C@H]1C(=O)N[C@H](CC(=O)N[C@@H](CCC(=O)O)CC(=O)O)Cc1ccccc1)NC(=O)C[C@H](Cc1ccccc1)NC(=O)[C@@H]1CCCC[C@H]1N,.,-5%,.,-4%,.,.
COc1ccc(S(=O)(=O)c2c(N)n(Cc3ccco3)c3nc4ccccc4nc23)cc1,20µM*,-20%,-3%,7%,>57,-24%
COc1ccc(Oc2ncc3nc(-c4cccc(C#N)c4)c(=O)n(C)c3n2)cc1,-8%,-7%,2%[11.4 µM],5%,.,-1%
O=C(CSc1n[nH]c(-c2ccccc2)n1)c1ccc(O)c(O)c1,5µM*,-4%,-2%,-11%,>57,-6%
CCCn1c(C)nc2c(NC(C)CN(C)C)nc(C)nc21 (configuration not stated),-2%,15%,.,4%,.,0%
Cn1nc(-c2ccccc2)c2nc3ccccc3nc21,-2%,258%,0%,-2%,8*,40%
COCCNc1ncnc2ccc(-c3cccc(OC)c3)cc12,17%,-5%,2%[2.29 µM],1%,.,-11%
